Sampled rows, rich in hits. Any-hit rate of the full collection: about 9.9%.
SW480 rereplic: DNA re-replication induction in SW480 cells. SW480 DNA re-replication, Hoechst DNA content imaging, 48 h. Potency, µM (series often up to 46.1 µM), most hits filed as activators. hit rate 1.8% among 340,000. AID 624297; also: nearly all actives have a fitted effect of over 55% in size
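Treated cells incubate 48 hr (37 C, 5% CO2), are stained 40 min with Hoechst, and nuclear fluorescence is enumerated; a rise in nuclei with high DNA signal marks re-replication.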
KB-3-1 cytotox: kills parental KB-3-1 adenocarcinoma cells; KB-3-1 viability, CellTiter-Glo ATP luminescence, 72 h; Potency, µM (doses to about 46.1 µM), usual class: cytotoxic; hit rate 1.4% among 400,000; AID 1347075; also: nearly all actives have a fitted effect of over 60% in size
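Here the drug-naive KB-3-1 line serves as comparator for MDR sub-line selectivity; cells received compound titrations, 72 h at 37 °C, then CellTiter-Glo readout.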
MCF10A rerep: induces DNA re-replication in MCF 10a normal breast cells. MCF 10A DNA re-replication, Hoechst nuclear intensity, 48 h. Potency, µM (series often up to 46.1 µM), actives largely listed as activators. hit rate 2.9% among 350,000. AID 624296; also: nearly all actives have a fitted effect of over 50% in size
IL-1B inflam inh: inflammasome signaling inhibition, IL-1 beta readout; THP-1 LPS/ATP IL-1B secretion, AlphaLISA, 16 h; stronger effect = lower value; activity change, % at 57.5 µM; hit rate 4.7% among 360,000; AID 743279; in the data active = activity change below about -50%; inconclusive = mostly about -30% to -49%
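Secreted IL-1B measured by AlphaLISA bead assay after 16 h compound exposure of THP-1 cells; compounds (final up to 57.5 uM) added 1 h before LPS (250 ng/mL) and ATP (1.25 mM) stimulation; lower signal means less secretion.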
KB-V1 cytotox: KB-V1 MDR subline cytotoxicity. KB-V1 MDR cells viability, CellTiter-Glo, 72 h. Potency, µM (top dose mostly 46.1 µM), most hits filed as cytotoxic. hit rate 3.4% among 400,000. AID 1347076; also: nearly all actives have a fitted effect of over 60% in size
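Potencies derive from concentration-effect curves fitted to normalized luminescence (CellTiter-Glo) of KB-V1 cells treated for 72 h at 37 degrees C in phenol-red-free DMEM containing 10% FBS.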
Hits are given with their value; . = inactive; ? = inconclusive; / = no result given; ! = not active in a repeat. Unless noted, calls follow the shape of the dose curve; as a rule, active = well fitted curve in the direction sought with a large enough effect; inconclusive = small, poorly fitted or top-dose-only effect, or another doubt; inactive = no such curve, though single readings can be large; an effect the other way counts as inactive or inconclusive.

SMILES	SW480 rereplic	KB-3-1 cytotox	MCF10A rerep	IL-1B inflam inh	KB-V1 cytotox
CN1/C(=C\C(=O)c2cccnc2)C(C)(C)c2ccccc21	?	.	.	.	?
Cc1cccc(NC(=O)C[n+]2ccc(N(C)C)cc2)c1	.	13µM	?	.	.
COC(=O)N(C)C[C@H]1OCc2cn(nn2)CCCC(=O)N([C@@H](C)CO)C[C@@H]1C	/	.	/	.	.
CCN(CC)C(=O)CSc1nc2cc3c(cc2c(=O)n1CCCCCC(=O)NCc1ccc(OC)cc1)OCO3	.	.	18µM	-65	?
CN(C(=O)c1ccco1)c1nc(-c2ccc(F)cc2)cs1	.	.	.	.	.
COc1cc(-c2onc3ccc(Br)cc23)cc(OC)c1OC	18µM	5.2µM	?	.	2.1µM
CSc1ccc(-c2nc(CSCC(=O)NC3CC3)c(C)o2)cc1	.	.	.	.	.
Cc1cc(N2CCOCC2)nc2ccc(NC(=S)NCCC(C)C)cc12	.	.	?	-50	.
CN1CCN(S(=O)(=O)c2ccc(NC(=O)Cc3ccc([N+](=O)[O-])cc3)cc2)CC1	.	/	.	.	/
Sc1oc(-c2ccccc2)cc1C=Nc1ccccc1	13µM	.	?	.	.
COc1cc2c(cc1OC)CN(C(=O)CSc1ccccc1C)CC2	.	.	.	-60	.
C[C@]12C=CC(=O)C=C1CC[C@@H]1[C@@H]2[C@@H](O)C[C@@]2(C)[C@H]1CC[C@]2(O)C(=O)COC(=O)CCC(=O)O	.	.	.	?	.
COc1cccc(CNc2nc(NCC3CC3)nc3ccsc23)c1OC	/	.	/	-101	?
COc1ccc(Cl)cc1NC(=O)c1nnn(CC(=O)Nc2cc(C)cc(C)c2)c1N	.	.	.	.	.
c1csc(-c2nc3ccccn3c2NC2CCCCC2)c1	.	.	?	-86	?
S=C1SCN(Cc2ccccc2)CN1Cc1ccccc1	?	.	33.5µM	.	.
COc1cccc(CN2CCNC(=O)C2CC(=O)NCCOc2cccnc2)c1 (centres undefined)	.	.	.	.	.
N=c1c2c(n(Cc3ccc(Br)cc3)c3c1CCC3)CCCC2	.	0.651µM	?	-81.1	.
COCCNC(=O)/C(C#N)=C/c1c(F)cccc1Cl	.	.	?	-54	.
CC(=O)Nc1nc2ccccc2[nH]1	.	.	.	.	.
CN(C(=O)c1cccc(NC(=O)Cc2ccc(NC(=O)C3CCCN(C(=O)C4CC4)C3)cc2)c1)C1CCCCC1 (centres undefined)	2.6µM	.	.	.	.
O=[N+]([O-])c1ccccc1/C=C/C=N/N1CCCCC1	.	.	.	.	.
COc1ccc(NC(=S)NCCc2c(C)[nH]c3ccc(OC)cc23)cc1	.	.	.	-52	.
CCOC(=O)c1cc(C#N)c(Oc2ccccc2)nc1-c1ccccc1	.	.	.	.	?
O=C(CCN(CCO)Cc1ccccc1)Nc1ccc(Br)cc1	.	.	.	.	14.6µM
SMILES	SW480 rereplic	KB-3-1 cytotox	MCF10A rerep	IL-1B inflam inh	KB-V1 cytotox
CN1CC(c2ccccn2)C2(SC(=S)N(Cc3ccccc3)C2=O)C12C(=O)Nc1ccccc12 (centres undefined)	.	.	.	.	?
COc1ccccc1-c1nnc(Nc2nc3c(OC)cccc3s2)o1	2.3µM	0.41µM	?	.	?
CN(C)S(=O)(=O)N1CCCC(C(=O)c2ccc(C(F)(F)F)cc2)C1 (centres undefined)	.	.	.	.	23µM
CCCN(CCC)C(=O)CSc1nc2ccccc2c(=O)n1CC1COc2ccccc2O1 (centres undefined)	.	?	?	.	21µM
COc1ccc(CCNC(=O)c2cc3c(=O)n4ccccc4nc3n(C3CCCCC3)c2=N)cc1	2.3µM	.	?	.	.
Cc1ccc(-c2cn(S(=O)(=O)c3ccc(C)cc3)nc2N)cc1	.	.	?	.	13µM
COc1cccc(NC(=O)c2nn(-c3ccc(C)cc3)c(=O)n(C)c2=O)c1	/	.	/	/	.
COc1ccc(NS(=O)(=O)c2ccc3oc(=O)c4[nH]c(=O)c(=O)n(C)c4c3c2)cc1	.	.	.	.	.
Cc1ccc(CCCNC(=O)C2CCC(=O)N(Cc3cccc(F)c3)C2)cc1 (centres undefined)	.	.	.	.	?
CCCCC[C@@H](C)N1C[C@@H](COCc2ccccc2)Oc2cc(N3CC[C@@H](O)C3)ccc2S1(=O)=O	/	?	/	.	.
Nc1cccc2c1C(=O)N(C(=O)c1ccco1)C2=O	.	?	.	.	.
O=C(c1ccco1)N(CCCN1CCOCC1)c1nc(-c2ccc(F)cc2)cs1	?	.	.	-88	?
CC(C)Nc1ncnc2c1cnn2-c1ccc(Cl)cc1	.	7.3µM	.	-58	?
CC(Oc1cc(F)ccc1[N+](=O)[O-])C(=O)N(C)CC(=O)Nc1ccccc1C(F)(F)F (centres undefined)	.	.	.	.	?
Cc1ccc2[nH]c(=O)c(CN(C(=O)c3cccs3)c3ccccc3)cc2c1	.	?	.	.	3.26µM
CCOc1ccc2nc(NC(=O)c3nc(SCc4ccccc4F)ncc3Cl)sc2c1	/	.	/	/	.
Cc1cc(C)c2c(=O)cc(C(=O)Nc3sc4c(c3C#N)CCCC4)oc2c1	/	.	/	/	.
O=C(CN1CCCCC1)N/N=C/c1ccc(Cl)cc1Cl	.	.	.	.	.
COc1cc(CNCCNC(=O)c2nonc2N)ccc1OCc1ccc(Cl)cc1	.	?	?	-95	?
COC(=O)c1ccccc1NC(=O)CSCC(=O)Nc1ccccc1OC	.	.	.	.	9.2µM
COc1ccc(N2C(=O)c3cccc4cccc(c34)C2=O)cc1	13µM	.	.	.	.
COc1ccc(OC)c(CN2CCN(CC(=O)Nc3ccccc3C(=O)NC3CC3)CC2)c1	.	.	.	.	.
Cn1c(SCC(=O)N/N=C/c2ccc([N+](=O)[O-])s2)nnc1-c1ccccc1	?	21µM	18µM	-98	?
CC1(C)Cc2c(sc(NC(=O)c3ccc4c(c3)OCCO4)c2C(N)=O)C(C)(C)N1	.	.	.	-67.0	.
CCOC(=O)c1c(NC(=O)CN2CCCCC2)sc(CN(C)C)c1-c1ccccc1	16µM	.	26µM	-60	.
SMILES	SW480 rereplic	KB-3-1 cytotox	MCF10A rerep	IL-1B inflam inh	KB-V1 cytotox
O=C1C2CC=CCC2C(=O)N1c1n[nH]c(Cc2ccccc2)n1 (centres undefined)	.	.	7.3µM	.	.
Cc1ccc2c(c1)c1c3n2CCN[C@H]3CCC1	.	/	?	/	/
CCC(C)(C)c1ccc(OCCCC[n+]2ccccc2)c(C(C)(C)CC)c1	?	9.2µM	?	.	?
Clc1ccc(Cn2ncc3c(NCCN4CCOCC4)ncnc32)cc1	.	.	.	.	21µM
COc1ccc(C(=O)/C=C/Sc2nc3ccccc3o2)cc1	?	?	.	-94.8	?
Cc1nn(CCC(=O)O)c2nc(-c3cccnc3)cc(C(F)(F)F)c12	.	.	.	.	.

From PubChem
